SENP8 block-1: blocks the human protease SENP8; AID 2540; inhibition, % at 10 µM; Q96LD8; actives 1.2% (n = 330,000); purified SENP8, Z-RLRGG-aminoluciferin cleavage, luminescence; in the data active = inhibition above about 50%
Target sequence (Q96LD8 whole entry, looked up): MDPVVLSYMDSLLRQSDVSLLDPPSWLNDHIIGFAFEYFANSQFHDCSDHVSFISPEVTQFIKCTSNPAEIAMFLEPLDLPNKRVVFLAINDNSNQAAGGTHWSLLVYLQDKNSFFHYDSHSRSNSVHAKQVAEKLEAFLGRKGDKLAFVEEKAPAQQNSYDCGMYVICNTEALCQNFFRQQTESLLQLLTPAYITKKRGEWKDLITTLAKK
Platelet DG rel: platelet dense granule release activity; human platelet-rich plasma, SFLLRN dense granule ATP release, luminescence; inhibition, %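 (compounds screened at 7.5 µM in platelet-rich plasma)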; actives 0.22% (n = 300,000); AID 1663;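 active = mean replicate score, as percent of positive control, at or above 50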
SENP8 block-2: blocks human SENP8 cleavage of Nedd8 substrate. recombinant SENP8, Nedd8 substrate fluorescence. Q96LD8. actives 0.64% (n = 360,000). inhibition, % at 20 µM; in the data active = inhibition mostly above about 40%, no sharp cut-off; inactive = mostly below about 27%
SENP6 inh: inhibitors of human SENP6 protease; Recombinant SENP6 catalytic domain, aminoluciferin luminescence; inhibition, % at 10 µM; actives 1.8% (n = 330,000); AID 2599;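 active = inhibition above about 50% at the single tested dose, limit read from the data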;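 also: plate controls were DMSO wells with enzyme for no effect and DMSO wells lacking enzyme for full effect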
HSP90 inh: blocks HSP90-mediated luciferase refolding in reticulocyte lysate. Rabbit reticulocyte lysate, luciferase refolding luminescence, 3 h. inhibition, % at 5.6 µM. actives 0.91% (n = 290,000);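 active = inhibition above the screen-wide mean plus 3 SD, computed separately per campaign, cut at about 16% in these data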;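 also: 0% = DMSO wells and 100% = 60 µM geldanamycin wells; inhibitors lower the luminescence because luciferase stays unfolded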
SENP7 block: SENP7 protease inhibition. Q9BQF6. AID 434973. inhibition, % at 5 µM. actives 1.5% (n = 330,000). recombinant SENP7, Z-RLRGG-aminoluciferin luminescence, 40 min;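 active = inhibition above about 50% at the single test dose, limit read from the data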;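 also: plate controls were DMSO with enzyme for no effect and no enzyme buffer wells for full effect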
Target sequence (Q9BQF6 706-1050 limits assumed): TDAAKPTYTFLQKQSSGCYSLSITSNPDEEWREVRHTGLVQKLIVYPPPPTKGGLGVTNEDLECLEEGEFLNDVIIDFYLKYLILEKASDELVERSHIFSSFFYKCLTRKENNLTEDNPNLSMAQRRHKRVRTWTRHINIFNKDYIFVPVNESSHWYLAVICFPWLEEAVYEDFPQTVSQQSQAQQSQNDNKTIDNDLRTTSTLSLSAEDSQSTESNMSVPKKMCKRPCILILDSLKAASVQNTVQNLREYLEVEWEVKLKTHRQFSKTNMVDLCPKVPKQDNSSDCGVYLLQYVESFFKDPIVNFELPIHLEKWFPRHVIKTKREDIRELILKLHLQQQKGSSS
Active calls of the source: *; nt = no result given. A selection: hits, their analogues and other compounds. The true share with any hit is near 2.8%.

SMILES | SENP8 block-1 | Platelet DG rel | SENP8 block-2 | SENP6 inh | HSP90 inh | SENP7 block
CC1=NN(c2ccccc2)C(=O)/C1=C\C=C1/N(C)c2ccccc2C1(C)C | 0 | -1 | 47* | 12 | 1 | 5
COc1cccc(/C(C)=N/NC(=O)c2ccc(N(C)C)cc2)c1 | 55* | 19 | -67 | 69* | 4 | 45
CC(=O)[C@H]1[C@H](c2cccc(Cl)c2)C(C#N)(C#N)[C@@H]2c3ccccc3C=CN21 | 0 | 8 | nt | 67* | 1 | 8
CC(=O)Oc1ccc(/C=C2/C(=O)N(c3ccccc3)N=C2C)cc1 | 4 | -1 | 45* | 14 | 6 | 36
CN(C(=O)c1cccc(NC(=O)Cc2cccc(NC(=O)C3CCCN(C(=O)C4CCCCC4)C3)c2)c1)C1CCC1 (stereo unspecified) | nt | nt | -3 | nt | nt | nt
COc1ccc(Cl)cc1NC(=O)CN(C)C(=O)Cc1n[nH]c(=O)c2ccccc12 | 14 | -2 | 14 | -20 | nt | -4
O=[N+]([O-])c1ccc(NCCc2ccccc2)c(Br)c1 | -8 | -8 | 21 | -10 | 4 | -3
COc1ccccc1CNC(=O)[C@H](C)NC(=O)C1CCN(C(=O)[C@@H](N)Cc2ccccc2)CC1 | 3 | 14 | 18 | -19 | -3 | -4
COc1ccc(C(=O)NCCn2cc(SCC(=O)Nc3nnc(C)s3)c3ccccc32)cc1 | 3 | -11 | 8 | 26 | 17* | -1
NC(=O)C1(N2CCCCC2)CCN(C(=O)Nc2ccccc2C(F)(F)F)CC1 | 2 | 53* | nt | -6 | -2 | 1
O=C(Nc1cccc(NC(=O)c2ccc3c(c2)OCO3)c1)c1ccccc1 | 31 | 15 | -8 | -6 | -1 | 42
CC(=O)[C@@H]1[C@@H]2C(=O)N(C3CCCCC3)C(=O)[C@@H]2C2c3ccccc3C=CN21 (stereo partly specified) | 28 | 23 | nt | 55* | -1 | 30
CC1Cc2cc(S(=O)(=O)N3CCN(c4ccccc4F)CC3)ccc2N1C(=O)C1CC1 (stereo unspecified) | 2 | -5 | 10 | 11 | 4 | -6
O=C(CCCN1C(=O)/C(=C/c2ccccc2OC(F)F)SC1=S)Nc1cccnc1 | -11 | nt | 20 | 4 | nt | -13
COc1ccccc1C(CNc1nc(C(F)(F)F)nc2ccccc12)N(C)C (stereo unspecified) | -2 | -2 | 4 | -9 | -2 | -3
Cc1cc(NC(=O)CC(C)C)c(=O)n(Cc2ccccc2F)c1 | -4 | 1 | -225 | -3 | 4 | -1
CC(C)COc1ccc(C(=O)Nc2sc3c(c2C(=O)O)CC(C)(C)OC3)cc1 | 28 | -1 | -373 | 30 | 1 | -1
CNC[C@H](O)c1ccc(O)c(O)c1 | 1 | -5 | 55* | 7 | 9 | 10
Cc1ccc(S(=O)(=O)NN=C(c2ccccc2)c2cccs2)cc1 | nt | nt | 18 | nt | nt | nt
O=C(O)c1cccc(COc2ccccc2Cl)c1 | 98* | 5 | 5 | 99* | nt | 5
C/C(=N\Nc1ccc(C#N)cc1[N+](=O)[O-])c1ccc(O)cc1 | 0 | 3 | 44* | -18 | 1 | -3
Cc1nn(C(C)C(=O)NCCc2ccccc2)c(=O)c2cc3occc3n12 (stereo unspecified) | -3 | 4 | -4 | 3 | -1 | -2
Cc1ccc(S(=O)(=O)Cc2ccc(C(=O)N3CCN(c4cccc(C)c4C)CC3)o2)cc1 | 5 | 94* | 11 | -15 | 2 | 1
CCOC(=O)c1ccc(-c2ccc(/C=N/NC(=O)CN(c3ccccc3Br)S(C)(=O)=O)o2)cc1 | -10 | 8 | -403 | -5 | 16* | 0
COc1cccc(OCCNC(=O)c2cccc(OC)c2)c1 | -1 | 53* | 10 | -5 | -2 | -4
SMILES | SENP8 block-1 | Platelet DG rel | SENP8 block-2 | SENP6 inh | HSP90 inh | SENP7 block
CCOC(=O)CSc1ccc(-c2nc3cc(C)c(C)cc3[nH]2)cn1 | -10 | 1 | -356 | -23 | 2 | -17
COc1cc(CC(=O)OCc2ccccc2F)cc(OC)c1OC | 0 | -1 | 1 | -4 | -3 | 6
Cc1ccc(Cc2cnc(NC(=O)c3cccs3)s2)cc1 | -19 | 1 | -39 | 1 | 4 | 0
Nc1ccc(OCc2ccco2)cc1 | 2 | -4 | 19 | 2 | 0 | 54*
CCOC(=O)CCCCCC(=O)Nc1ccc2c(c1)C(=O)N([C@H](C)CO)C[C@H](C)[C@@H](CN(C)S(C)(=O)=O)OCCCC[C@@H](C)O2 | nt | nt | 4 | nt | nt | nt
c1ccc(Nc2ccccn2)cc1 | 5 | 0 | 8 | 2 | -6 | 5
Cc1ccc(Cn2c(=O)c3ccccc3n3nc(C)cc23)cc1 | -4 | -16 | -197 | -17 | 0 | -7
COc1ccc(/C=C2/C(=O)N(c3ccccc3)N=C2C)cc1 | 11 | 0 | 91* | 39 | nt | 47
O=C(Cc1ccccc1Cl)NC1(O)C(=O)c2ccccc2C1=O | 12 | -14 | 67* | 38 | 4 | 4
CC(=O)c1c(C)oc2c1C(=O)c1ccccc1C2=O | nt | 2 | 41* | nt | 2 | nt
COc1cc(C(=O)NCC(c2cccs2)N2CCOCC2)cc(OC)c1OC (stereo unspecified) | 3 | 1 | 9 | -5 | nt | 5
COc1ccc(NC(=O)c2cnc(SC)nc2C)c(OC)c1 | 6 | 2 | 7 | -17 | -3 | 4
O=c1c(N=Nc2ccccc2)c[nH]n1-c1ccccc1 | nt | nt | 54* | nt | nt | nt
CN(C1=C(NC(=O)c2ccc(Cl)cc2)C(=O)c2ccccc2C1=O)c1ccccc1 | 10 | 6 | 57* | 25 | 4 | 15
O=[N+]([O-])c1ccc(O)c(C=Nc2ccc3nc(-c4ccccc4)[nH]c3c2)c1 | 37 | 21 | -362 | 71* | 0 | 64*
O=C(Nc1ccc2c(c1)OCO2)c1ccc2c(c1)OCO2 | 67* | 46 | 9 | 86* | 7 | 85*
CCc1nc2ccc(C(=O)NCc3ccc4c(c3)OCO4)cn2c1N(C)Cc1ccc(OC)cc1 | nt | nt | -11 | nt | nt | nt
C[C@H](CO)N1C[C@H](C)[C@@H](CN(C)C(=O)c2ccc3c(c2)OCO3)Oc2cc(/C=C/c3ccccc3)ccc2S1(=O)=O | nt | nt | -263 | nt | nt | nt
Cc1nccc(-c2cccc(N/N=C(\C#N)C(=O)c3ccccc3)c2)n1 | 3 | -33 | 38* | 5 | 0 | -1
Cc1nc2sc(-c3ccccc3)cc2c(=O)n1/N=C/N(C)C | 7 | 4 | -235 | -21 | -3 | 7
O=S(=O)(/N=C(/c1ccccc1)N1CCOCC1)c1ccc(F)cc1F | -8 | nt | 18 | -11 | nt | -2
CC(O)c1nc2cc([N+](=O)[O-])ccc2n1Cc1ccccc1 (stereo unspecified) | 12 | 10 | 30 | 18 | -5 | -10
O=C(O)c1ccc(-c2nnc(-c3ccc([N+](=O)[O-])cc3)o2)cc1 | 0 | 8 | 25 | -20 | 4 | 1
